Screening data from PubChem BioAssay.
CHX counter – counter-screen for Shiga toxin inhibitors: cycloheximide protein synthesis inhibition; cell reporter, cycloheximide protein synthesis inhibition counterscreen; actives 12% (n = 300,000); max response, %; in the data active = max response mostly above about 13%, no sharp cut-off; inactive = mostly below about 14%; note: read at 38.3 µM for the half of the compounds with a filed dose
AMA1-RON2 inh – disrupts binding of P. falciparum AMA1 to RON2; AlphaScreen AMA1-biotinylated RON2 peptide binding; Potency, µM (series often up to 58.2 µM), usual class: inhibitors; actives 0.2% (n = 360,000); AID 720542; note: nearly all actives have a fitted effect of over 45% in size
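AMA1 (3D7) with his tag at 25 nM final met compounds first, then biotinylated RON2 peptide at 25 nM; detection used donor plus acceptor beads, 10 µg/mL apiece, read by AlphaScreen after 30 min at room temperature.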
Pf growth 96h – P. falciparum growth inhibition at 96 hours; P. falciparum luciferase reporter growth, 96 h; Potency, µM (doses to about 28.7 µM), most hits filed as inhibitors; actives 6.9% (n = 320,000); AID 504834
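Compounds incubated with erythrocytes infected by luciferase-expressing P. falciparum (2% hematocrit, 0.05% parasitemia final) for 96 hours, 37 C in 5% CO2. Growth inhibition scored as decreased luciferase luminescence.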
Pf growth 48h – P. falciparum growth inhibition at 48 hours (one generation). Potency, µM (top dose mostly 28.7 µM), actives largely listed as inhibitors. P. falciparum luciferase growth in erythrocytes, 48 h. actives 5.9% (n = 310,000)
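Erythrocytes infected with P. falciparum carrying an integrated firefly luciferase reporter (2% hematocrit, 0.1% parasitemia final) were exposed to compounds in RPMI 1640 with 0.5% Albumax at 37 C, 5% CO2. Growth inhibition was scored as reduced luminescence.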
HCV inhibitor – blocks hepatitis C virus; Huh7.5.1 HCVcc-Cre infection, luciferase reporter, 44 h; Potency, µM (doses to about 41.8 µM), most hits filed as inhibitors; actives 3.4% (n = 340,000)
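Infectious HCV cell culture screen: compound-treated cells (1,000/well, pre-plated 4 h) are infected with HCVcc-Cre at roughly 0.5 moi and grown 44 h. Infection is quantified by luciferase signal after 15 min substrate incubation at room temperature.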
Shiga toxin inh – blocks Shiga toxin action in Vero cells | Vero cells, Shiga toxin protein synthesis inhibition reporter | inhibition, % at 38.7 µM | actives 9.2% (n = 290,000); in the data active = inhibition mostly above about 28%, no sharp cut-off; inactive = mostly below about 43%
Hits are given with their value; [ ] = dose if it differs, or a comment. Most compounds without a hit are left out; they make up all but 21% or so of the library. Unless noted, calls come from the whole dose curve; as a rule, active = well fitted curve in the direction sought with a large enough effect; inconclusive = small, poorly fitted or top-dose-only effect, or another doubt; inactive = no such curve, though single readings can be large; an effect the other way counts as inactive or inconclusive.

For Cc1cc(-c2ccccc2)nc(N/N=C/c2ccc(O)cc2O)n1 the results were CHX counter 23.2, AMA1-RON2 inh inactive, Pf growth 96h inactive, Pf growth 48h inconclusive, HCV inhibitor 10µM and Shiga toxin inh 91.3.
C#CCCC(=O)c1ccccc1/C=[N+](\[O-])c1ccccc1 was read as AMA1-RON2 inh inactive, Pf growth 96h inconclusive, Pf growth 48h 1.2µM and HCV inhibitor inactive.
Screening COc1cc(/C=C2\C(=N)N3N=C(S(C)(=O)=O)SC3=NC2=O)ccc1OC(=O)c1ccco1 returned CHX counter inactive, AMA1-RON2 inh inactive, Pf growth 96h inconclusive, Pf growth 48h inactive, HCV inhibitor inactive and Shiga toxin inh inactive.
`CN1CCN(C(=O)c2cc3c(s2)-c2ccccc2S(=O)(=O)C3)CC1` gave CHX counter inactive, AMA1-RON2 inh inactive, Pf growth 96h inactive, Pf growth 48h inactive, HCV inhibitor inactive and Shiga toxin inh inactive.
For Cc1ccccc1S(=O)(=O)Cc1ccc(C(=O)N2CC(C)CC(C)C2)o1 (centres undefined) the results were CHX counter inactive, AMA1-RON2 inh inactive, Pf growth 96h 16.5µM, HCV inhibitor inactive and Shiga toxin inh inactive.
For COc1ccc(C(=O)N/N=C/c2ccc3cccc(OCc4ccccc4)c3n2)cc1 the results were CHX counter 21.5, AMA1-RON2 inh inactive, Pf growth 96h inactive, Pf growth 48h inconclusive, HCV inhibitor 8.91µM and Shiga toxin inh 60.6.
COc1ccccc1N1CCN(Cc2cc(=O)c(OCC(=O)Nc3ccccc3)co2)CC1 was read as AMA1-RON2 inh inactive, Pf growth 96h inactive, Pf growth 48h 9.3µM and HCV inhibitor inconclusive.
For CCN1CCc2c(sc(NC(=O)c3ccc(S(=O)(=O)N4CCCC4)cc3)c2C(=O)NC)C1 the results were CHX counter inactive, AMA1-RON2 inh inactive, Pf growth 96h 15µM, Pf growth 48h 10µM, HCV inhibitor inactive and Shiga toxin inh inactive.
Screening CCOc1ccc2c(c1)[nH]c(=S)n2C returned CHX counter inactive, AMA1-RON2 inh inactive, Pf growth 96h inconclusive, Pf growth 48h inactive, HCV inhibitor inactive and Shiga toxin inh inactive.
For CCCC(=O)NC(c1ccco1)c1cc(Cl)c2cccnc2c1O (centres undefined) the results were CHX counter inactive, AMA1-RON2 inh inactive, Pf growth 48h 11.7µM, HCV inhibitor 11.2µM and Shiga toxin inh inactive.
For CC(C)[C@@H]1Cc2[nH]c(=O)[nH]c(=O)c2[C@H](C)O1 the results were AMA1-RON2 inh inactive.
For O=c1c2ccccc2nc(SCc2ccccc2)n1Cc1ccco1 the results were CHX counter 36, AMA1-RON2 inh inactive, Pf growth 96h inactive, Pf growth 48h inconclusive, HCV inhibitor inconclusive and Shiga toxin inh inactive.
Screening COc1ccccc1-c1cn(CC[C@H]2CC[C@@H](NS(=O)(=O)c3ccccc3C)[C@@H](CO)O2)nn1 returned AMA1-RON2 inh inactive.
Screening Cn1c(SCc2ccc(C(=O)Nc3nccs3)cc2)nnc1-c1ccccc1 returned CHX counter inactive, AMA1-RON2 inh inactive, Pf growth 48h 2.3µM, HCV inhibitor inactive and Shiga toxin inh inactive.
`O=C(O)c1cc2ccc3ccccc3c2oc1=O` gave CHX counter inactive, AMA1-RON2 inh inactive, Pf growth 96h inconclusive, Pf growth 48h inactive, HCV inhibitor inactive and Shiga toxin inh inactive.
`Cn1c(=O)c2c(nc(N3CCN(c4ccccn4)CC3)n2Cc2ccccc2Cl)n(C)c1=O` gave CHX counter inactive, AMA1-RON2 inh inactive, Pf growth 96h 13µM, Pf growth 48h 9.3µM, HCV inhibitor inconclusive and Shiga toxin inh inactive.
`Cc1ccccc1S(=O)(=O)Cc1ccc(C(=O)N2CCN(c3cccc(C)c3C)CC2)o1` gave CHX counter inactive, AMA1-RON2 inh inactive, Pf growth 48h inconclusive, HCV inhibitor 5.01µM and Shiga toxin inh inactive.
Screening Cc1cc(C)cc(-n2ncc3c2CCCC3NC(=O)CN2CCCCC2=O)c1 (centres undefined) returned AMA1-RON2 inh inactive and HCV inhibitor inactive.
`CN(NC(=O)NN(C)C(=O)c1ccccc1)C(=O)c1ccccc1` gave AMA1-RON2 inh inactive and HCV inhibitor inactive.
Cc1cc(Br)c(NC(=O)COn2nnc3ccc(S(C)(=O)=O)cc32)c(Br)c1 was read as CHX counter inactive, AMA1-RON2 inh inactive, Pf growth 96h inactive, Pf growth 48h inactive, HCV inhibitor inactive and Shiga toxin inh inactive.
For Cn1c(SCc2ccc(C#N)cc2)nnc1-c1ccncc1 the results were CHX counter inactive, AMA1-RON2 inh inactive, Pf growth 96h inactive, Pf growth 48h inactive, HCV inhibitor inactive and Shiga toxin inh inactive.
CCCCNC(=O)C1CCN(Cc2ccc(OCc3ccccc3)c(OC)c2)CC1 was read as CHX counter 41.7, AMA1-RON2 inh inactive, Pf growth 96h inactive, Pf growth 48h inactive, HCV inhibitor inconclusive and Shiga toxin inh 44.1.
COc1ccc(-c2nn(CCC#N)cc2C(=O)Nc2cccc(C(=O)O)c2)cc1[N+](=O)[O-] was read as CHX counter inactive, AMA1-RON2 inh inactive, Pf growth 96h inactive, Pf growth 48h inactive, HCV inhibitor inactive and Shiga toxin inh inactive.
CCOC(=O)CSc1nc(C)c2cccc(C)c2n1 was read as CHX counter inactive, AMA1-RON2 inh inactive, Pf growth 96h inactive, Pf growth 48h inactive, HCV inhibitor inactive and Shiga toxin inh inactive.
`O=C(CSCc1ccc(F)cc1)NC1CCCC1` gave CHX counter 26, AMA1-RON2 inh inactive, Pf growth 96h inconclusive, Pf growth 48h inactive, HCV inhibitor inconclusive and Shiga toxin inh 37.
Screening CCOC(=O)c1sc(NC(=O)c2ccc(CC)s2)nc1C returned CHX counter 40.0, AMA1-RON2 inh inactive, Pf growth 48h inactive, HCV inhibitor inconclusive and Shiga toxin inh 105.4.
`CCOC(=O)c1c(C)n(C)c2ccc(OCC(O)CN(CC)CC)cc12` (centres undefined) gave CHX counter inactive, AMA1-RON2 inh inactive, Pf growth 96h 5.9µM, HCV inhibitor inconclusive and Shiga toxin inh inactive.
`Cc1cc(-c2ccccc2)nc(SCC(=O)N2CCCC2)n1` gave CHX counter inactive, AMA1-RON2 inh inactive, Pf growth 96h inactive, Pf growth 48h inactive, HCV inhibitor 25µM and Shiga toxin inh inactive.
Cc1c(N)cc(S(=O)(=O)O)cc1NC(=O)c1cccc([N+](=O)[O-])c1 was read as AMA1-RON2 inh inactive and HCV inhibitor inactive.
Cc1cccc(NC(=O)CN2C(=O)NC3(CCCC3)C2=O)n1 was read as AMA1-RON2 inh inactive, Pf growth 96h inactive, Pf growth 48h inactive and HCV inhibitor inactive.
